High-throughput results from PubChem.
ERK AVP inh: inhibitors of vasopressin-stimulated ERK signaling pathway; Potency, µM (titrated, usually from 57.5 µM), actives largely listed as inhibitors; 72,000 compounds, 0.99% hits; HEK293-V1b, vasopressin-stimulated pERK AlphaScreen; also: nearly all actives have a fitted effect of over 55% in size
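qHTS, compounds titrated on V1b-expressing HEK293 cells. Preincubation 30 min at 37C, vasopressin 25 nM for 5 min, lysis 10 min, bead incubation 5 hr at room temperature.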
HEK293 cAMP ctrl: counter-screen for TSHR agonists: cAMP increase in parental HEK293 | parental HEK293 CNG cAMP sensor, membrane potential fluorescence | Potency, µM (series often up to 57.1 µM), most hits filed as activators | AID 938 | 73,000 compounds, 2.5% hits; also: nearly all actives have a fitted effect of over 55% in size
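Parental HEK 293 cells stably expressing a cAMP-gated CNG channel were loaded with membrane potential dye containing 100 uM RO 20-1724 for 60 min. Compound added for 30 min; depolarization read as fluorescence intensity at 590 nm.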
Casp1 inh: caspase-1 (human) inhibition, allosteric or competitive; P29466; Caspase-1 enzyme, Ac-WEHD-AFC fluorogenic rate; Potency, µM (top dose mostly 57.5 µM), actives largely listed as inhibitors; 75,000 compounds, 0.03% hits; AID 900
Target sequence (P29466 120-297 limits assumed): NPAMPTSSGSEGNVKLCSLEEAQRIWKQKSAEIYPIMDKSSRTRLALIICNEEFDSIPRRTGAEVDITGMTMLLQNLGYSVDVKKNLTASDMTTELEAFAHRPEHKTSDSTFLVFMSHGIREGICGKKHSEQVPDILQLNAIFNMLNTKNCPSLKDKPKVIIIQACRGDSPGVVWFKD
Target sequence (P29466 317-404 limits assumed): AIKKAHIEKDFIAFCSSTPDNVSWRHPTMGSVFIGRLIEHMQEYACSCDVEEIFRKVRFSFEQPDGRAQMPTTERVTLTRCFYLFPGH
Casp7 inh: allosteric or competitive inhibitors of human caspase-7 | P55210 | recombinant caspase-7, Ac-DEVD-AFC fluorescence rate | Potency, µM (titrated, usually from 57.5 µM), usual class: inhibitors | 75,000 compounds, 0.02% hits; active = well fitted inhibition curve with a large enough effect in the main read-out, with a control signal flat, not every such curve was filed as active; inconclusive = small, poorly fitted or top-dose-only effect, or a change in a side signal
GBA mod: alters purified human glucocerebrosidase activity; purified enzyme, resorufin glucoside fluorescence (screen aimed at inhibitors), 20 min; Potency, µM; 48,000 compounds, 1.1% hits; in the data active = potency below about 15 µM; inconclusive = mostly about 16 µM to 33 µM;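 also: the screen sought inhibitors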
Target sequence (P04062 whole entry, looked up): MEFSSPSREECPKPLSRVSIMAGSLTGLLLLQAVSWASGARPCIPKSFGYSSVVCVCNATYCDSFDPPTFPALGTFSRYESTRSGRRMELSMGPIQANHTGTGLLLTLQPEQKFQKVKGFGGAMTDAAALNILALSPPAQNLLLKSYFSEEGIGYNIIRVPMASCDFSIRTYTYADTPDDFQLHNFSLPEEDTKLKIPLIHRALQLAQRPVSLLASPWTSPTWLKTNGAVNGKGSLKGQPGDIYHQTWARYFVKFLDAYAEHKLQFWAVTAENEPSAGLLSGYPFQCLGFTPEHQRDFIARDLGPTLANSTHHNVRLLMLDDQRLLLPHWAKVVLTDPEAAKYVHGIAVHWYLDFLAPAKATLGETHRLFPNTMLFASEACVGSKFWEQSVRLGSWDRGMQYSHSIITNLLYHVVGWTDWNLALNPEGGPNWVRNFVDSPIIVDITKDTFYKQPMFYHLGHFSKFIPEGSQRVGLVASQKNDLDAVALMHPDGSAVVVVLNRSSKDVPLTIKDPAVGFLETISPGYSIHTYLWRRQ
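Compounds titrated against 0.2 nM normal enzyme, 30 uM resorufin beta-D-glucopyranoside substrate, citrate/phosphate buffer with taurocholate and tween-20, pH 5.9. Reaction ran 20 min at room temperature; fluorescence (Ex 548/Em 600) gave AC50.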
TSHR ag: agonists of human thyroid stimulating hormone receptor | HEK293-CNG-TSHR cells (CNG channel as cAMP sensor), membrane potential dye, cAMP | Potency, µM (doses to about 57.1 µM), usual class: activators | P16473 | 73,000 compounds, 0.48% hits; active = well fitted activation curve with a large enough effect in the main read-out, with a control signal flat, not every such curve was filed as active; inconclusive = small, poorly fitted or top-dose-only effect, or a change in a side signal; inactive = no such curve, though single readings can be large or run the other way; reference of the percent scale not stated here;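 also: the control signal comes from parental cells without the receptor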
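HEK 293 cells stably expressing TSHR and a cAMP-gated CNG channel; parental CNG-only cells as counterscreen. Cells preloaded 60 min with membrane potential dye plus 100 uM RO 20-1724, then compound 30 min; fluorescence read at 590 nm.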
Each line names hits and unclear results; the compound was inactive in the other large screens. Compounds with a hit are over-represented: about 4.5% of the library has one in this group of screens. Unless noted, calls follow the shape of the dose curve; as a rule, active = well fitted curve in the direction sought with a large enough effect; inconclusive = small, poorly fitted or top-dose-only effect, or another doubt; inactive = no such curve, though single readings can be large; an effect the other way counts as inactive or inconclusive.

O=C(Nc1ccccc1)N1CCC2(CC1)CCN(C(=O)c1csnn1)CC2	TSHR ag 4µM (no result: GBA mod)
Cc1cc(C)n(-c2nnc(C)n2/N=C/c2cc(Br)ccc2OCc2ccccc2)n1	HEK293 cAMP ctrl 3.2µM, TSHR ag inconclusive (no result: GBA mod)
C/C=C/OC(=O)NC(c1ccccc1)[C@@]1(C(=O)OC)CCCC1=O (stereo not given in full)	none (no result: GBA mod)
COc1ncc2nc(-c3ccc(F)cc3)c(=O)n(C)c2n1	none (no result: GBA mod)
C=C1CC[C@@H]2O[C@]2(C)CC[C@@H]2[C@H]1CC2(C)C	none (no result: ERK AVP inh, Casp1 inh, Casp7 inh, GBA mod)
O=C(O)c1ccccc1NS(=O)(=O)c1ccccc1C(F)(F)F	none
CC(C)(C)OC(=O)[C@H]([C@@H]1N[C@@H](C(=O)O)C(C)(C)S1)N1C(=O)c2ccccc2C1=O	none (no result: GBA mod)
COc1ccccc1CNc1nc(-c2ccccc2OC)nc2ccccc12	TSHR ag 32µM (no result: GBA mod)
COc1ccc2c(c1)OC/C(=C/c1ccc(OC)c(OC)c1)C2=O	ERK AVP inh 15.8µM (no result: HEK293 cAMP ctrl, GBA mod, TSHR ag)
C[C@@]12CCC(=O)C=C1CC[C@@H]1[C@@H]2[C@H](O)C[C@]2(C)[C@@H]1CC[C@]2(O)C(=O)CO	none (no result: GBA mod)
O=[N+]([O-])c1ccc2c(c1)Cc1cc(N=Cc3ccc4c(c3)OCO4)ccc1-2	none (no result: GBA mod)
O=C(CN1CCCC1)Nc1ccc(NC(=O)Nc2ccccc2Cl)cc1	GBA mod 13
COc1ccc2[nH]cc(CCNc3ccnc(-c4cccc(NS(C)(=O)=O)c4)n3)c2c1	ERK AVP inh 13µM (no result: GBA mod)
Cc1ccnc(NC(=O)c2cc(S(=O)(=O)N3CCCCC3)ccc2Cl)c1	none
O=C(Nc1ccc2nn(-c3ccccc3)nc2c1)c1ccc(Br)o1	HEK293 cAMP ctrl inconclusive, TSHR ag inconclusive
Cc1cccc(CNc2nc(-c3ccccc3CN(C)C)nc3ccccc23)c1	HEK293 cAMP ctrl 0.79µM, TSHR ag inconclusive (no result: GBA mod)
COc1cc(-c2nnc(SCC(=O)c3ccccc3)o2)cc(OC)c1OC	GBA mod inconclusive
Cc1cc(=O)[nH]c2cc3oc4ccccc4c3cc12	none (no result: GBA mod)
COc1ccc(/C=C/C(=O)c2ccc(O)cc2O)cc1OC	ERK AVP inh 16µM (no result: HEK293 cAMP ctrl, GBA mod, TSHR ag)
O=C(O)c1cc(C(=O)C(=O)c2cc(C(=O)O)c(O)c3ccccc23)c2ccccc2c1O	HEK293 cAMP ctrl inconclusive, TSHR ag inconclusive (no result: GBA mod)
Cn1c(=O)c2c(nc(N3CCNCC3)n2Cc2cccc3ccccc23)n(C)c1=O	GBA mod inconclusive
C=CCNC(=O)C1CCN(S(=O)(=O)c2ccccc2)CC1	none
CCc1cc(Br)ccc1N1C(=O)C2CC=CCC2C1=O (stereo not given)	TSHR ag 2.5µM (no result: GBA mod)
CC(C)(S)[C@H](N)C(=O)O	none (no result: GBA mod)
O=C(Nc1ccc(-c2noc(CCc3ccccc3)n2)cc1)c1cccnc1	GBA mod 14
Cc1cc(CN2CCCCC2)c(O)c(CN2CCCCC2)c1	none (no result: GBA mod)
COc1ccc(CNC(=O)COC(=O)c2ccc3c(c2)OCCO3)cc1	none
O=C(Nc1ccc(-c2nc3ccccc3o2)c(O)c1)c1cc(-n2cnnc2)ccc1Cl	ERK AVP inh 6.3µM (no result: GBA mod, TSHR ag)
O=C1Nc2ccc(S(=O)(=O)N3CCCCCC3)c3cccc1c23	HEK293 cAMP ctrl 32µM, Casp7 inh inconclusive, TSHR ag inconclusive (no result: ERK AVP inh, Casp1 inh, GBA mod)
CCn1c(C)nc2cc(C(=O)OCCC(F)(F)F)ccc21	GBA mod 10.7
O=C(CN(C(=O)c1cc2c(s1)CCC2)C1CCCC1)NCc1cccs1	HEK293 cAMP ctrl 32µM, TSHR ag inconclusive
CCc1ccc(CCC(=O)O)nc1	none (no result: GBA mod)
COC(=O)[C@@]1(Cc2ccc(F)cc2)[C@H]2c3cc(C(=O)N(C)C)n(Cc4cccc5ccccc45)c3C[C@H]2CN1C(=O)c1ccccc1	HEK293 cAMP ctrl 16µM, TSHR ag inconclusive (no result: GBA mod)
COC(=O)[C@@]1(Cc2ccccc2)[C@H]2c3cc(C(=O)N4CCCC4)n(Cc4cccc5ccccc45)c3C[C@H]2CN1C(=O)c1ccccc1	HEK293 cAMP ctrl 1.6µM, TSHR ag inconclusive (no result: GBA mod)
COc1ccc2c(c1)OCC(Cc1ccc(OC)c(O)c1)C2=O (stereo not given)	none (no result: HEK293 cAMP ctrl, GBA mod, TSHR ag)
Clc1ccc2[nH]c3c(NCC4CCCO4)ncnc3c2c1 (stereo not given)	ERK AVP inh 25µM, GBA mod inconclusive
O[C@@H](c1cc(C(F)(F)F)nc2c(Cl)cc(Cl)cc12)[C@@H]1CCCCN1	none (no result: GBA mod)
CC1=C(C(=O)OCc2ccccc2)C(C2CC2)NC(=O)N1CCCCCC(=O)O (stereo not given)	HEK293 cAMP ctrl 20µM, TSHR ag inconclusive (no result: GBA mod)
OC(COc1ccc(Cl)c2ccccc12)CN1CCN(c2ccccn2)CC1 (stereo not given)	ERK AVP inh 20µM
Clc1ccc(OCc2nn3c(C4CCCCC4)nnc3s2)c(Cl)c1	ERK AVP inh inconclusive, HEK293 cAMP ctrl 32µM, TSHR ag inconclusive
COc1ccccc1-c1cncnc1NCCNC(C)=O	none (no result: GBA mod)
O=C(NC1CCN(Cc2ccccc2)C1)c1ccc(Cc2nc3ccccc3[nH]2)cc1 (stereo not given)	none (no result: ERK AVP inh, GBA mod)
CNc1ncnc2c1ncn2[C@H]1C[C@@H](OP(=O)(O)O)[C@H](COP(=O)(O)O)O1	none (no result: GBA mod, TSHR ag)
Cc1cc(C)nc(N2CCC(C(=O)O)CC2)n1	none
Cc1csc(SCC(=O)c2cc(C)n(Cc3cccs3)c2C)n1	ERK AVP inh inconclusive, HEK293 cAMP ctrl 16µM, TSHR ag inconclusive
COc1cc(-c2nnc(COC(=O)CSc3cc(C)c4ccccc4n3)o2)cc(OC)c1OC	none
CNc1ncnc2c1ncn2[C@@H]1O[C@H](CO)[C@@H](O)[C@@H]1O	HEK293 cAMP ctrl inconclusive, TSHR ag inconclusive (no result: GBA mod)
Cc1ccc(-c2cc(C(=O)N3CCOCC3)c3ccccc3n2)cc1	TSHR ag 25µM
CCOC(=O)C1(O)Oc2cc(OC)cc(OC)c2C(=O)C1c1ccccc1 (stereo not given)	none (no result: HEK293 cAMP ctrl, GBA mod, TSHR ag)
C[C@@H]1C[C@@]2(C)Oc3ccccc3[C@H]3OC[C@]1(COC(=O)Nc1ccccc1)[C@@H](C)[C@@H]32	none (no result: ERK AVP inh, Casp1 inh, Casp7 inh, GBA mod)
Cc1ccc(S(=O)(=O)N2CCCCC2)cc1C(=O)c1nccn1C	GBA mod 10
O=C(c1cccc(F)c1)N1CCC2(CCCN(c3ccncc3)C2)CC1	HEK293 cAMP ctrl inconclusive, TSHR ag inconclusive (no result: GBA mod)
O=C(O)c1ccccc1Cl	none (no result: GBA mod)
CCOC(=O)c1cnc(-n2nc(C)cc2C)nc1Nc1cccc(C(=O)O)c1	TSHR ag 25µM
O=C(CN1C(=O)NC2(CCCCCC2)C1=O)c1ccc2c(c1)OCCO2	ERK AVP inh inconclusive, HEK293 cAMP ctrl 10µM, TSHR ag inconclusive
CCOC(=O)c1oc2ccccc2c1CSc1nnnn1-c1ccc(C)cc1	HEK293 cAMP ctrl 7.94µM, TSHR ag inconclusive
Fc1ccccc1CSc1nnc(-c2cnccn2)n1Cc1ccco1	HEK293 cAMP ctrl 25µM, TSHR ag inconclusive
C[C@H](CN(C)C)C(O)(c1ccccc1)c1ccccc1	none (no result: GBA mod)
